# Assay outcomes as filed in PubChem.
# IL1B NFkB inh: blocks IL-1B driven NFkB nuclear translocation in HUVEC cells; inhibition, % at 2 µM; AID 796; HUVEC IL-1B NFkB p65 nuclear translocation imaging; hit rate 0.43% among 94,000;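 active means inhibition above about 30% together with a positive call from visual inspection of the well image, limit read from the data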;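 further: nuclear over cytoplasmic p65 intensity ratio measured by imaging; 0% = IL-1B stimulated DMSO wells and 100% = unstimulated DMSO wells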
# IL1B NFkB pot: enhances IL-1B driven NFkB nuclear translocation; activation, % at 2 µM; AID 819; hit rate 0.3% among 94,000; HUVEC IL-1B NFkB p65 nuclear translocation imaging;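 active means activation above 40%, about the mean plus 3 SD, also judged a hit on visual image review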;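 further: percent activation is computed from the nuclear over cytoplasmic p65 intensity ratio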
# HUVEC tox IL1B: HUVEC cytotoxicity counter-screen, IL-1B stimulated. HUVEC cell count loss, Hoechst imaging. cell count reduction, % at 2 µM. hit rate 0.41% among 94,000. AID 845;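 active means cell count reduction more than 3 SD above the screen-wide mean, cut at about 70% in these data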;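 further: normalized per plate to untreated control cells as the no-loss baseline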
# PLAP act: activators of human placental alkaline phosphatase; hit rate 1.2% among 96,000; activation fold at 20 µM; purified PLAP enzyme, luminescent substrate read-out; hits give high values; AID 696; P05187; in the data active means activation fold above about 2
# Target sequence (P05187 whole entry, looked up): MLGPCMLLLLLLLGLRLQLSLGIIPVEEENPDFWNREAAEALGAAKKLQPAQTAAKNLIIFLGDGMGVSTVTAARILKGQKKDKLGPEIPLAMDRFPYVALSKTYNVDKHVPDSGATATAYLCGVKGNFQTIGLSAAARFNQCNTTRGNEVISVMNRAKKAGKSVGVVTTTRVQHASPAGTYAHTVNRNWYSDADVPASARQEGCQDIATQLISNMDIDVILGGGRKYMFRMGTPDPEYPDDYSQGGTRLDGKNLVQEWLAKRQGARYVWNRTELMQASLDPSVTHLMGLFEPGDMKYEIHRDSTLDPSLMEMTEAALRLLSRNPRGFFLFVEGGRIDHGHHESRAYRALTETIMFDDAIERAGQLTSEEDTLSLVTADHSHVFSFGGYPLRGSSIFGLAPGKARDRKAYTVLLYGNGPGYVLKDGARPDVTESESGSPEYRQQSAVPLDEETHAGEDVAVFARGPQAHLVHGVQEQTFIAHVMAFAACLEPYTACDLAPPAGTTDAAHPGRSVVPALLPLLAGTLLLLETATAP
# TNAP act DEA: activates human TNAP at intermediate phosphate acceptor concentration; P05186; purified TNAP, CDP-star luminescence, 100 mM DEA, 30 min; hits give high values; scale: 0 levamisole-inhibited, 1 vehicle-only enzyme; activation factor at 20 µM; 64,000 tested, under 10 active; AID 813;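 active means activation factor of at least 2 at 20 µM, relative to controls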
# Numbers without * were called inactive; x = not tested or not shown. Most compounds without a hit are left out; they make up all but 2.1% or so of the library.
SMILES,IL1B NFkB inh,IL1B NFkB pot,HUVEC tox IL1B,PLAP act,TNAP act DEA
CSc1ccccc1NC(=O)c1ccccc1N(Cc1ccccc1)S(C)(=O)=O,10,-10,-5,1.3,x
C=CCn1c(Cc2c[nH]c3ccccc23)n[nH]c1=S,3,-3,-79,1.6,1
CC1CN(S(=O)(=O)N(C)C)CCN1S(=O)(=O)N(C)C (configuration not stated),-2,2,88*,0.9,x
Cc1ccc(S(=O)(=O)NCC(=O)N(CC(=O)NC2CCCC2)c2ccc3c(c2)OCCO3)cc1,8,-8,23,1.3,1
COc1ccc(-n2c(N)c(C(=O)NCc3ccco3)c3nc4ccccc4nc32)cc1,-2,2,-3,1.2,x
O=C(c1ccc2c(c1)OCO2)N(Cc1ccco1)C1(C(=O)NC2CCCCC2)CCCCC1,-19,19,4,1.6,x
COc1ccc(Cl)cc1-c1n[nH]c(=S)n1C1CCCCC1,-11,11,-18,2.4*,x
Cc1ccc(N(C(=O)Cn2nnc(-c3ccc(F)cc3)n2)C(CC(C)C)C(=O)NCC2CCCO2)cc1 (configuration not stated),-13,13,-31,1.4,x
COc1c(Cl)cnn(-c2ccc(C)cc2)c1=O,7,-7,-15,1.2,x
O=C(CCCn1c(=O)[nH]c2cc(Cl)ccc2c1=O)NCCCN1CCCC1,-1,1,5,1.4,1
Cc1cc(C)c2nc(C(F)(F)F)nc(NCCCN3CCCC3=O)c2c1,31*,-31,0,1,0.9
CSCCOC(=O)C1=C(C)Nc2ccc(C)cc2S1,58*,-58,-7,1.4,x
Cc1cccc(C)c1NC(=O)CSc1nnc([C@@H]2CCCN2C(=O)OC(C)(C)C)o1,x,x,x,1.2,1
CCCCNC(=O)N(O)C1N(CCCC)C(=O)N(CC(=O)OC)C1(C)C (configuration not stated),11,-11,-9,x,x
Cc1onc(-c2ccccc2Cl)c1C(=O)Nc1cc(=O)n(C)c(=O)n1C,18,-18,89*,x,x
CCCCCC(C(=O)O)C(C)CC(=O)NC1CCCCC1 (configuration not stated),-5,5,-11,1,0.9
CC(C)c1ccccc1OCCCCCNCCO,0,0,15,1.5,1
O=C(Nc1nc(N2C(=O)c3ccccc3C2=O)n(-c2ccccc2)n1)c1ccc(F)cc1,-8,8,-1,2.1*,x
CCNC(=S)NNC(=O)c1cc(CC(C)C)nc2ccccc12,1,-1,10,2.3*,x
Cc1ccc(C2CC2c2n[nH]c(=S)n2-c2ccc(C)cc2)cc1 (configuration not stated),-30,30,-2,2.1*,x
O=c1[nH]c2c(cc1CNCCN1CCOCC1)c(-c1cccc(F)c1)nn2-c1ccccc1,x,x,x,2*,0.9
C=CCNC(=O)c1nc2ccccc2s1,-3,3,13,x,x
COc1ccc(C(C)=O)cc1COc1ccc(-n2cnnn2)cc1,-2,2,-10,1,x
COc1ccc2nc(SCC(=O)Nc3cc(C)on3)[nH]c2c1,-11,11,-1,2.2*,x
COc1cccc(/C=N/NC(=O)CCc2c(C)n[nH]c2C)c1,-6,6,0,2.1*,x
SMILES,IL1B NFkB inh,IL1B NFkB pot,HUVEC tox IL1B,PLAP act,TNAP act DEA
Cc1ccc(SCC(=O)NC(C)(C)C)cc1,-11,11,-88,1.2,x
Nc1nc(Sc2ccc(C(F)(F)F)cc2[N+](=O)[O-])n[nH]1,-18,18,4,2*,x
CCCOc1ccccc1C1C(C(=O)OC)=CN(C(C)C)C=C1C(=O)OC,0,0,13,2*,1.5
COc1cc(C=O)ccc1OCCOCCOc1ccc(Cl)cc1,-17,16,-14,1.2,x
O=C(Nc1ccc(Cl)cc1)C1C2CCC3C(CCC21)C3(Cl)Cl (configuration not stated),13,-13,9,0.9,x
COC(=O)c1ccc(Nc2cc(C)nc3ncnn23)cc1,17,-17,-19,2.2*,0.9
C=CCn1c2ccccc2c2nnc(SCCCn3c(=O)[nH]c4ccccc43)nc21,-4,4,28,1.7,0.9
Cc1cc(C)c2c(N)c(S(=O)c3ccc(C(C)(C)C)cc3)sc2n1 (configuration not stated),13,-13,-8,1.5,x
O=C(NN1C(=O)/C(=C/c2cccnc2)SC1=S)C(c1ccccc1)c1ccccc1,0,0,-7,1.5,x
CN(Cc1ccccc1)C(=O)c1ccccc1NC(=O)c1ccco1,-42,42*,88*,x,0.9
COc1ccc(NC2=NCC(=O)N2c2ccccc2)c(OC)c1,-1,1,34,1,1
COc1ccc(OC)c(N(CC(=O)Nc2cccnc2)S(=O)(=O)c2ccc(OC)c(OC)c2)c1,91*,-91,90*,1,0.9
O=C(Nc1ccc2c(c1)OCO2)C1CCN(Cc2cnn(-c3ccccc3)c2-n2cccc2)CC1,-12,12,-3,2.9*,1
CC(C)(C)C(=O)NCCN1CCN(C(=O)C(C)(C)C)CC1,-3,3,-2,x,x
Cc1cc(C)nc(NC2=NCC(=O)N2c2ccccc2)n1,1,-1,-11,2.4*,0.9
Cc1sc2nc(CN3CCCC3)nc(N3CCC(C(N)=O)CC3)c2c1C,3,-3,-7,2*,x
Cc1nc(Nc2nc3ccccc3o2)nc2c1CCC2,-8,8,-22,2.7*,1.3
Cc1nc2ccccn2c1/C(O)=C1\C(=O)C(=O)N(CCCN(C)C)C1c1ccc(F)cc1 (configuration not stated),-8,8,12,x,0.8
CCOC(=O)CSc1nc(C)cc(C)c1C#N,50*,-50,-5,0.9,x
CCc1ncc(C(O)c2cccc(OC)c2OC)n1C (configuration not stated),99*,-99,90*,0.9,0.8
COC(=O)c1ccc(CC(=O)c2c(C)cc(O)cc2O)o1,-4,4,18,1.2,0.9
Cc1cc(=O)c2ccc3ccccc3c2[nH]1,-9,9,-37,0.9,x
COc1cc(S(=O)(=O)Nc2cccc(C(=O)O)c2)c(OC)cc1Cl,49*,-49,88*,1.1,x
COc1cccc(C(=O)Oc2c(CN3CCOCC3)cc(Cl)c3cccnc23)c1,11,-11,-4,2.6*,x
O=C(Nc1nc2ccccc2n1CCN1CCCCC1)c1ccco1,3,-3,-7,1.4,1.1
COc1cccc(NC(=O)Cn2c(-c3cncs3)nc3ccccc32)c1,-12,12,-3,2*,1
COc1ccc(-n2c(Cc3cccn3C)nnc2SCC(=O)NCC2CCCO2)cc1 (configuration not stated),37*,-37,11,1.4,0.9
O=C(C1CCCN(c2ncccn2)C1)N1CCc2ccccc21 (configuration not stated),-11,11,5,1.3,0.9
CC(C)C(=O)NNc1nc2ccccc2s1,-7,7,6,1,x
